# Reference: PMC11006913
# Where a chain is given by its changes, count along the chain named.
# Key:
# Test in all cases: PBM; 200 nM protein, PBS
# Conditions in all cases: dsDNA, one strand shown
# HESX1 [1] = target: HESX1 (Homo sapiens, UniProt Q9UBX0 95-180, R165K)
# VENTX [2] = target: T1, VENTX (Homo sapiens, UniProt O95231 78-163, R121Q)
# T1 sequence: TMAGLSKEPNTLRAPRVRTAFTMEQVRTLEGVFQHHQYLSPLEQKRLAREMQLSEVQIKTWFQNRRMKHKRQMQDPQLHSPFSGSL
# VENTX [3] = target: T2, VENTX (Homo sapiens, UniProt O95231 78-163)
# T2 sequence: T1 sequence with Q44R
# VENTX [4] = target: T3, VENTX (Homo sapiens, UniProt O95231 78-163, Y115F)
# T3 sequence: T1 sequence with Y38F, Q44R
# HESX1 [5] = target: HESX1 (Homo sapiens, UniProt Q9UBX0 95-180)
# HESX1 (Homo sapiens, UniProt Q9UBX0 95-180), sequence (Q9UBX0 95-180): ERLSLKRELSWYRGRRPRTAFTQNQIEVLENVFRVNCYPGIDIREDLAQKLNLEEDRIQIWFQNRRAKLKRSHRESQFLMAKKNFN
# HESX1 [6] = target: HESX1 (Homo sapiens, UniProt Q9UBX0 95-180, R109Q)
# HESX1 (Homo sapiens, UniProt Q9UBX0 95-180, R109Q), sequence (Q9UBX0 95-180 R109Q): as the sequence (Q9UBX0 95-180) above, with R15Q counted along it
# HESX1 [7] = target: HESX1 (Homo sapiens, UniProt Q9UBX0 95-180, P111T)
# HESX1 (Homo sapiens, UniProt Q9UBX0 95-180, P111T), sequence (Q9UBX0 95-180 P111T): as the sequence (Q9UBX0 95-180) above, with P17T counted along it
# HESX1 [8] = target: HESX1 (Homo sapiens, UniProt Q9UBX0 95-180, F115L)
# HESX1 (Homo sapiens, UniProt Q9UBX0 95-180, F115L), sequence (Q9UBX0 95-180 F115L): as the sequence (Q9UBX0 95-180) above, with F21L counted along it
# HOXA7 [9] = target: HOXA7 (Homo sapiens, UniProt P31268 116-202)
# HOXA7 (Homo sapiens, UniProt P31268 116-202), sequence (P31268 116-202): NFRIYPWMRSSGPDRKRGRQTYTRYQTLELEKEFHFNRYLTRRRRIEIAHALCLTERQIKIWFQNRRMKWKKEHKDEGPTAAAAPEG
# VAX1 [10] = target: VAX1 (Homo sapiens, UniProt Q5SQQ9 86-172)
# VAX1 (Homo sapiens, UniProt Q5SQQ9 86-172), sequence (Q5SQQ9 86-172): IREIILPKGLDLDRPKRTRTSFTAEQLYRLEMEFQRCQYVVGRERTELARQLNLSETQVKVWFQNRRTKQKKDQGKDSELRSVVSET
# VAX1 [11] = target: VAX1 (Homo sapiens, UniProt Q5SQQ9 86-172, T142I)
# VAX1 (Homo sapiens, UniProt Q5SQQ9 86-172, T142I), sequence (Q5SQQ9 86-172 T142I): as the sequence (Q5SQQ9 86-172) above, with T57I counted along it
# HOXA7 [12] = target: HOXA7 (Homo sapiens, UniProt P31268 116-202, W177C)
# HOXA7 (Homo sapiens, UniProt P31268 116-202, W177C), sequence (P31268 116-202 W177C): as the sequence (P31268 116-202) above, with W62C counted along it
# VAX1 [13] = target: VAX1 (Homo sapiens, UniProt Q5SQQ9 86-172, K157R)
# VAX1 (Homo sapiens, UniProt Q5SQQ9 86-172, K157R), sequence (Q5SQQ9 86-172 K157R): as the sequence (Q5SQQ9 86-172) above, with K72R counted along it
# HOXC9 [14] = target: HOXC9 (Homo sapiens, UniProt P31274 178-260, K195R)
# HOXC9 (Homo sapiens, UniProt P31274 178-260, K195R), sequence (P31274 178-260 K195R): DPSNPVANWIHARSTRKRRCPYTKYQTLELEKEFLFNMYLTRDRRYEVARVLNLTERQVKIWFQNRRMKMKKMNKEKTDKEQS
# HOXC10 [15] = target: HOXC10 (Homo sapiens, UniProt Q9NYD6 254-340)
# HOXC10 (Homo sapiens, UniProt Q9NYD6 254-340), sequence (Q9NYD6 254-340): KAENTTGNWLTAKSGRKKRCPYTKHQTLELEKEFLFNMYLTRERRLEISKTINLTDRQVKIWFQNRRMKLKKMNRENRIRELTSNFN
# HOXC9 [16] = target: HOXC9 (Homo sapiens, UniProt P31274 178-260)
# HOXC9 (Homo sapiens, UniProt P31274 178-260), sequence (P31274 178-260): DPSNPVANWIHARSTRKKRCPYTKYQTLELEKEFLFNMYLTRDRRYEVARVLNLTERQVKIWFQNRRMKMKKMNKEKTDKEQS
# MSX2 [17] = target: MSX2 (Homo sapiens, UniProt P35548 130-214, R199I)
# MSX2 (Homo sapiens, UniProt P35548 130-214, R199I), sequence (P35548 130-214 R199I): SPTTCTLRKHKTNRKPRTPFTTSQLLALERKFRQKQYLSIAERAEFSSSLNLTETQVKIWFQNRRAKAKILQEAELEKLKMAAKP
# HOXC9 [18] = target: HOXC9 (Homo sapiens, UniProt P31274 178-260, R193K)
# HOXC9 (Homo sapiens, UniProt P31274 178-260, R193K), sequence (P31274 178-260 R193K): as the sequence (P31274 178-260) above, with R16K counted along it
# HOXC10 [19] = target: HOXC10 (Homo sapiens, UniProt Q9NYD6 254-340, K271E)
# HOXC10 (Homo sapiens, UniProt Q9NYD6 254-340, K271E), sequence (Q9NYD6 254-340 K271E): as the sequence (Q9NYD6 254-340) above, with K18E counted along it
# MSX2 [20] = target: MSX2 (Homo sapiens, UniProt P35548 130-214)
# MSX2 (Homo sapiens, UniProt P35548 130-214), sequence (P35548 130-214): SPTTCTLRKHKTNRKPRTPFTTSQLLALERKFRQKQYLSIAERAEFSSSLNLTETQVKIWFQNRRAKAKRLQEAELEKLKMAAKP
# HOXC9 [21] = target: HOXC9 (Homo sapiens, UniProt P31274 178-260, R222W)
# HOXC9 (Homo sapiens, UniProt P31274 178-260, R222W), sequence (P31274 178-260 R222W): as the sequence (P31274 178-260) above, with R45W counted along it
# MSX2 [22] = target: MSX2 (Homo sapiens, UniProt P35548 130-214, F161Y)
# MSX2 (Homo sapiens, UniProt P35548 130-214, F161Y), sequence (P35548 130-214 F161Y): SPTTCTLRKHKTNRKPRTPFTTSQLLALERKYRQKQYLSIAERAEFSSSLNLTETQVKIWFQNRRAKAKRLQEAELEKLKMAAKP
# HOXA2 [23] = target: HOXA2 (Homo sapiens, UniProt O43364 129-215, R185T)
# HOXA2 (Homo sapiens, UniProt O43364 129-215, R185T), sequence (O43364 129-215 R185T): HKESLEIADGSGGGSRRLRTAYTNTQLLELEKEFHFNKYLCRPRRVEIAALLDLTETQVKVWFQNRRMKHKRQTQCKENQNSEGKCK
# ALX1 [24] = target: ALX1 (Homo sapiens, UniProt Q15699 118-204, L144V)
# ALX1 (Homo sapiens, UniProt Q15699 118-204, L144V), sequence (Q15699 118-204 L144V): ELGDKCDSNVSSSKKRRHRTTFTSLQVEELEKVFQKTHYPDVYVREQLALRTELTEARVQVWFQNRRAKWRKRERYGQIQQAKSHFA
# HOXA2 [25] = target: HOXA2 (Homo sapiens, UniProt O43364 129-215, R185K)
# HOXA2 (Homo sapiens, UniProt O43364 129-215, R185K), sequence (O43364 129-215 R185K): as the sequence (O43364 129-215 R185T) above, with T57K counted along it
# ALX1 [26] = target: ALX1 (Homo sapiens, UniProt Q15699 118-204, L144R)
# ALX1 (Homo sapiens, UniProt Q15699 118-204, L144R), sequence (Q15699 118-204 L144R): as the sequence (Q15699 118-204 L144V) above, with V27R counted along it
# HOXA2 [27] = target: HOXA2 (Homo sapiens, UniProt O43364 129-215, Y150S)
# HOXA2 (Homo sapiens, UniProt O43364 129-215, Y150S), sequence (O43364 129-215 Y150S): as the sequence (O43364 129-215 R185T) above, with Y22S, T57R counted along it
# ALX1 [28] = target: ALX1 (Homo sapiens, UniProt Q15699 118-204)
# ALX1 (Homo sapiens, UniProt Q15699 118-204), sequence (Q15699 118-204): as the sequence (Q15699 118-204 L144V) above, with V27L counted along it
# HOXA2 [29] = target: HOXA2 (Homo sapiens, UniProt O43364 129-215)
# HOXA2 (Homo sapiens, UniProt O43364 129-215), sequence (O43364 129-215): as the sequence (O43364 129-215 R185T) above, with T57R counted along it
# PRRX1 [30] = target: PRRX1 (Homo sapiens, UniProt P54821 80-166, F113S)
# PRRX1 (Homo sapiens, UniProt P54821 80-166, F113S), sequence (P54821 80-166 F113S): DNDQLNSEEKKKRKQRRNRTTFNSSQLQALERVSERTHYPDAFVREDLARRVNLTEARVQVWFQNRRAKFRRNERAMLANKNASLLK
# HOXB6 [31] = target: HOXB6 (Homo sapiens, UniProt P17509 132-218, K202E)
# HOXB6 (Homo sapiens, UniProt P17509 132-218, K202E), sequence (P17509 132-218 K202E): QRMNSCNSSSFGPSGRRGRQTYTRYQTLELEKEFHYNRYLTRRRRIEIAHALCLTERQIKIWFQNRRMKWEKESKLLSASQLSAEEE
# NKX3-2 [32] = target: NKX3-2 (Homo sapiens, UniProt P78367 192-278, P234S)
# NKX3-2 (Homo sapiens, UniProt P78367 192-278, P234S), sequence (P78367 192-278 P234S): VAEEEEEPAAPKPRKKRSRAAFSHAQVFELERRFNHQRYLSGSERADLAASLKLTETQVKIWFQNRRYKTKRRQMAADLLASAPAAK
# PRRX1 [33] = target: PRRX1 (Homo sapiens, UniProt P54821 80-166)
# PRRX1 (Homo sapiens, UniProt P54821 80-166), sequence (P54821 80-166): as the sequence (P54821 80-166 F113S) above, with S34F counted along it
# HOXB6 [34] = target: HOXB6 (Homo sapiens, UniProt P17509 132-218)
# HOXB6 (Homo sapiens, UniProt P17509 132-218), sequence (P17509 132-218): as the sequence (P17509 132-218 K202E) above, with E71K counted along it
# NKX3-2 [35] = target: NKX3-2 (Homo sapiens, UniProt P78367 192-278)
# NKX3-2 (Homo sapiens, UniProt P78367 192-278), sequence (P78367 192-278): as the sequence (P78367 192-278 P234S) above, with S43P counted along it
# HESX1 (Homo sapiens, UniProt Q9UBX0 95-180, R165K), sequence (Q9UBX0 95-180 R165K): as the sequence (Q9UBX0 95-180) above, with R71K counted along it
sequence,measurement,setting,value
CCAGGACC,binding signal,HESX1 [1],"6.54 upbm affinity estimate (log intensity, higher = more binding, comparable within an allelic series)"
same,binding signal,VENTX [2],"8.04 upbm affinity estimate (log intensity, higher = more binding, comparable within an allelic series)"
same,binding signal,VENTX [3],"7.74 upbm affinity estimate (log intensity, higher = more binding, comparable within an allelic series)"
same,binding signal,VENTX [4],"8.14 upbm affinity estimate (log intensity, higher = more binding, comparable within an allelic series)"
same,binding signal,HESX1 [5],"6.39 upbm affinity estimate (log intensity, higher = more binding, comparable within an allelic series)"
same,binding signal,HESX1 [6],"6.57 upbm affinity estimate (log intensity, higher = more binding, comparable within an allelic series)"
same,binding signal,HESX1 [7],"6.52 upbm affinity estimate (log intensity, higher = more binding, comparable within an allelic series)"
same,binding signal,HESX1 [8],"6.51 upbm affinity estimate (log intensity, higher = more binding, comparable within an allelic series)"
CCCCCAGC,binding signal,HESX1 [1],"6.28 upbm affinity estimate (log intensity, higher = more binding, comparable within an allelic series)"
same,binding signal,VENTX [2],"7.89 upbm affinity estimate (log intensity, higher = more binding, comparable within an allelic series)"
same,binding signal,VENTX [3],"8.03 upbm affinity estimate (log intensity, higher = more binding, comparable within an allelic series)"
same,binding signal,HOXA7 [9],"8.08 upbm affinity estimate (log intensity, higher = more binding, comparable within an allelic series)"
same,binding signal,VENTX [4],"7.96 upbm affinity estimate (log intensity, higher = more binding, comparable within an allelic series)"
same,binding signal,HESX1 [5],"6.22 upbm affinity estimate (log intensity, higher = more binding, comparable within an allelic series)"
same,binding signal,HESX1 [6],"6.3 upbm affinity estimate (log intensity, higher = more binding, comparable within an allelic series)"
same,binding signal,VAX1 [10],"7.08 upbm affinity estimate (log intensity, higher = more binding, comparable within an allelic series)"
same,binding signal,HESX1 [7],"6.31 upbm affinity estimate (log intensity, higher = more binding, comparable within an allelic series)"
same,binding signal,HESX1 [8],"6.46 upbm affinity estimate (log intensity, higher = more binding, comparable within an allelic series)"
same,binding signal,VAX1 [11],"7.15 upbm affinity estimate (log intensity, higher = more binding, comparable within an allelic series)"
same,binding signal,HOXA7 [12],"8.17 upbm affinity estimate (log intensity, higher = more binding, comparable within an allelic series)"
same,binding signal,VAX1 [13],"6.96 upbm affinity estimate (log intensity, higher = more binding, comparable within an allelic series)"
CCAGCGCA,binding signal,HESX1 [1],"6.46 upbm affinity estimate (log intensity, higher = more binding, comparable within an allelic series)"
same,binding signal,HOXC9 [14],"9.45 upbm affinity estimate (log intensity, higher = more binding, comparable within an allelic series)"
same,binding signal,HOXC10 [15],"10 upbm affinity estimate (log intensity, higher = more binding, comparable within an allelic series)"
same,binding signal,HESX1 [5],"6.4 upbm affinity estimate (log intensity, higher = more binding, comparable within an allelic series)"
same,binding signal,HOXC9 [16],"9.65 upbm affinity estimate (log intensity, higher = more binding, comparable within an allelic series)"
same,binding signal,MSX2 [17],"9.46 upbm affinity estimate (log intensity, higher = more binding, comparable within an allelic series)"
same,binding signal,HOXC9 [18],"9.5 upbm affinity estimate (log intensity, higher = more binding, comparable within an allelic series)"
same,binding signal,HOXC10 [19],"10 upbm affinity estimate (log intensity, higher = more binding, comparable within an allelic series)"
same,binding signal,MSX2 [20],"9.44 upbm affinity estimate (log intensity, higher = more binding, comparable within an allelic series)"
same,binding signal,HESX1 [6],"6.49 upbm affinity estimate (log intensity, higher = more binding, comparable within an allelic series)"
same,binding signal,VAX1 [10],"7.28 upbm affinity estimate (log intensity, higher = more binding, comparable within an allelic series)"
same,binding signal,HESX1 [7],"6.38 upbm affinity estimate (log intensity, higher = more binding, comparable within an allelic series)"
same,binding signal,HOXC9 [21],"9.6 upbm affinity estimate (log intensity, higher = more binding, comparable within an allelic series)"
same,binding signal,MSX2 [22],"9.44 upbm affinity estimate (log intensity, higher = more binding, comparable within an allelic series)"
same,binding signal,HESX1 [8],"6.38 upbm affinity estimate (log intensity, higher = more binding, comparable within an allelic series)"
same,binding signal,VAX1 [11],"7.16 upbm affinity estimate (log intensity, higher = more binding, comparable within an allelic series)"
same,binding signal,VAX1 [13],"7.39 upbm affinity estimate (log intensity, higher = more binding, comparable within an allelic series)"
CTGCATTA,binding signal,HESX1 [1],"7.23 upbm affinity estimate (log intensity, higher = more binding, comparable within an allelic series)"
same,binding signal,HOXA7 [9],"9.13 upbm affinity estimate (log intensity, higher = more binding, comparable within an allelic series)"
same,binding signal,HESX1 [5],"7.34 upbm affinity estimate (log intensity, higher = more binding, comparable within an allelic series)"
same,binding signal,HOXA2 [23],"9.52 upbm affinity estimate (log intensity, higher = more binding, comparable within an allelic series)"
same,binding signal,ALX1 [24],"8.85 upbm affinity estimate (log intensity, higher = more binding, comparable within an allelic series)"
same,binding signal,HOXA2 [25],"11.7 upbm affinity estimate (log intensity, higher = more binding, comparable within an allelic series)"
same,binding signal,ALX1 [26],"8.64 upbm affinity estimate (log intensity, higher = more binding, comparable within an allelic series)"
same,binding signal,HESX1 [7],"7.12 upbm affinity estimate (log intensity, higher = more binding, comparable within an allelic series)"
same,binding signal,HESX1 [8],"6.71 upbm affinity estimate (log intensity, higher = more binding, comparable within an allelic series)"
same,binding signal,HOXA2 [27],"10.6 upbm affinity estimate (log intensity, higher = more binding, comparable within an allelic series)"
same,binding signal,HOXA7 [12],"8.56 upbm affinity estimate (log intensity, higher = more binding, comparable within an allelic series)"
same,binding signal,ALX1 [28],"9.15 upbm affinity estimate (log intensity, higher = more binding, comparable within an allelic series)"
same,binding signal,HOXA2 [29],"9.83 upbm affinity estimate (log intensity, higher = more binding, comparable within an allelic series)"
CCGCCCCC,binding signal,HESX1 [1],"6.46 upbm affinity estimate (log intensity, higher = more binding, comparable within an allelic series)"
same,binding signal,VENTX [2],"8.05 upbm affinity estimate (log intensity, higher = more binding, comparable within an allelic series)"
same,binding signal,VENTX [3],"7.95 upbm affinity estimate (log intensity, higher = more binding, comparable within an allelic series)"
same,binding signal,PRRX1 [30],"9.06 upbm affinity estimate (log intensity, higher = more binding, comparable within an allelic series)"
same,binding signal,VENTX [4],"7.95 upbm affinity estimate (log intensity, higher = more binding, comparable within an allelic series)"
same,binding signal,HOXB6 [31],"8.84 upbm affinity estimate (log intensity, higher = more binding, comparable within an allelic series)"
same,binding signal,HESX1 [5],"6.33 upbm affinity estimate (log intensity, higher = more binding, comparable within an allelic series)"
same,binding signal,HOXA2 [23],"6.99 upbm affinity estimate (log intensity, higher = more binding, comparable within an allelic series)"
same,binding signal,HOXA2 [25],"9.92 upbm affinity estimate (log intensity, higher = more binding, comparable within an allelic series)"
same,binding signal,HESX1 [6],"6.51 upbm affinity estimate (log intensity, higher = more binding, comparable within an allelic series)"
same,binding signal,HESX1 [7],"6.43 upbm affinity estimate (log intensity, higher = more binding, comparable within an allelic series)"
same,binding signal,HESX1 [8],"6.41 upbm affinity estimate (log intensity, higher = more binding, comparable within an allelic series)"
same,binding signal,HOXA2 [27],"10.2 upbm affinity estimate (log intensity, higher = more binding, comparable within an allelic series)"
same,binding signal,NKX3-2 [32],"10.4 upbm affinity estimate (log intensity, higher = more binding, comparable within an allelic series)"
same,binding signal,PRRX1 [33],"8.75 upbm affinity estimate (log intensity, higher = more binding, comparable within an allelic series)"
same,binding signal,HOXA2 [29],"6.94 upbm affinity estimate (log intensity, higher = more binding, comparable within an allelic series)"
same,binding signal,HOXB6 [34],"8.81 upbm affinity estimate (log intensity, higher = more binding, comparable within an allelic series)"
same,binding signal,NKX3-2 [35],"10.4 upbm affinity estimate (log intensity, higher = more binding, comparable within an allelic series)"
